The list is not random: actives were taken first. Their share in the collection is about 14%.
Pf growth 96h: P. falciparum growth inhibition at 96 hour, primary screen for plastid delayed-death inhibitors; P. falciparum luciferase reporter growth, 96 h; Potency, µM (doses to about 28.7 µM), most hits filed as inhibitors; 320,000 compounds, 6.9% hits; AID 504834
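Compounds incubated with erythrocytes infected by luciferase-expressing P. falciparum (2% hematocrit, 0.05% parasitemia final) for 96 hours, 37 C in 5% CO2. Growth inhibition scored as decreased luciferase luminescence.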
Giardia FBPA inh: Giardia lamblia aldolase inhibition; AID 2451; A8B2U2; 290,000 compounds, 0.71% hits; purified Giardia FBPA; Potency, µM (top dose mostly 59.6 µM), hits mostly inhibitors; note: nearly all actives have a fitted effect of over 55% in size
Target sequence (A8B2U2 whole entry, looked up): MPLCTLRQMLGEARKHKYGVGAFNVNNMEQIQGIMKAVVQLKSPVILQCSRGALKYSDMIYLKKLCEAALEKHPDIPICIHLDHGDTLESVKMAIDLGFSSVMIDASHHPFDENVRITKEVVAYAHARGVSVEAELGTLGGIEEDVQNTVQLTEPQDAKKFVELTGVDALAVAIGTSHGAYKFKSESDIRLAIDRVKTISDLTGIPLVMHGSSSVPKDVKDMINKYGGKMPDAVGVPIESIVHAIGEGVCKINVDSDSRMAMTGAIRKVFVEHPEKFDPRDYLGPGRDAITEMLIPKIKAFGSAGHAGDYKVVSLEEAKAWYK
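Giardia FBPA (40 nM reagent) was preincubated 10 min at RT with compound (up to 57.5 uM final), then substrate plus GAPDH/TPI/NAD/arsenate coupling system with diaphorase/resazurin was added; resorufin fluorescence (525/598 nm) was read after 20 min.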
Pf growth 48h: inhibits P. falciparum growth in the first generation, 48 h | AID 504832 | Potency, µM (titrated, usually from 28.7 µM), most hits filed as inhibitors | 310,000 compounds, 5.9% hits | P. falciparum luciferase growth in erythrocytes, 48 h
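Growth was read as firefly luciferase luminescence after a 48 h, 37 C, 5% CO2 exposure of compounds to reporter-bearing P. falciparum cultures (0.1% parasitemia, 2% hematocrit final) in Albumax-supplemented RPMI 1640.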
Sm TGR block: blocks Schistosoma mansoni thioredoxin glutathione reductase; purified TGR, DTNB reduction, TNB absorbance 405 nm; Potency, µM (series often up to 114 µM), most hits filed as inhibitors; 360,000 compounds, 3% hits; note: nearly all actives have a fitted effect of over 60% in size
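Kinetic colorimetric format: TGR-catalysed, NADPH-driven DTNB reduction monitored via TNB absorbance. Enzyme dispensed at 20 nM; compound exposure 15 min at room temperature before reaction start.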
HCMV inh: inhibitors of human cytomegalovirus; HFF cells, HCMV-luciferase reporter, 72 h; stronger effect = lower value; activity change, negative = inhibition, % at 57.5 µM; 410,000 compounds, 4.5% hits; AID 1259415; in the data active = activity change below about -60%; inconclusive = no clear call, values can overlap the other calls; inactive = above about -39%
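Cell-based, HFFs, 1000 cells/well, 16 h 37C; cpds in DMSO + HCMV-luc, MOI 1 PFU/cell; 72 h 37C; OneGlo luminescence after 5 min RT; norm. to buffer vs Salinomycin 10uM.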
Of the large screens only hits and unclear results are named; the others gave an inactive call; ! = not confirmed by another sample. Unless noted, calls come from the whole dose curve; as a rule, active = well fitted curve in the direction sought with a large enough effect; inconclusive = small, poorly fitted or top-dose-only effect, or another doubt; inactive = no such curve, though single readings can be large; an effect the other way counts as inactive or inconclusive.

CCc1nn2cc(C(=O)c3cc(Cl)ccc3O)cnc2c1-c1ccc(F)cc1	Pf growth 96h inconclusive, Pf growth 48h 6.6µM, HCMV inh -70
COc1c(CC=C(C)C)cc(C2CC(=O)c3c(O)cc(O)cc3O2)cc1CC=C(C)C (stereo not given)	Pf growth 48h inconclusive, HCMV inh -69.0
CCn1c(=O)c(C(=O)CN2CCCc3ccccc32)c(N)n(Cc2ccccc2)c1=O	Pf growth 96h 12µM, Pf growth 48h 9.3µM, HCMV inh -88
Cc1ccc(NC(=O)CSc2nnc(N)s2)c(C)c1	none (no result: Pf growth 96h, Giardia FBPA inh, Pf growth 48h)
O=C(CSc1nnc(-c2c[nH]c3ccccc23)o1)N(Cc1ccccc1)c1ccc(F)cc1	Pf growth 96h inconclusive, Pf growth 48h 7.4µM (no result: HCMV inh)
CCOC(=O)c1ccccc1NC(=S)N1CC(C)CC(C)C1 (stereo not given)	Pf growth 96h inconclusive, Pf growth 48h 2.9µM
Cc1cccc2nc(-c3cccnc3)c(Nc3ccccc3)n12	Pf growth 48h inconclusive, HCMV inh -74
CCOC(=O)c1c(NC(=O)CSc2nnc(C)s2)sc2c1CCC(C)C2 (stereo not given)	Pf growth 48h 12µM
CN(C)S(=O)(=O)c1cccc(COc2ccccc2C(=O)Nc2ccccc2)c1	Pf growth 96h 9.3µM, Pf growth 48h 10µM (no result: Giardia FBPA inh)
COc1ccc(NS(=O)(=O)c2cccc(C(=O)NCC(c3ccccc3OC)N3CCCC3)c2)cc1 (stereo not given)	Pf growth 96h inconclusive, Pf growth 48h 10.4µM (no result: Giardia FBPA inh)
COc1cccc(-c2cc(N(C)Cc3ccco3)ncn2)c1	none (no result: Pf growth 96h, Pf growth 48h, Sm TGR block, HCMV inh)
CN(C=C1C(=O)CC(C)(C)CC1=O)CCN1CCNCC1	Sm TGR block 22µM
CSCCC(=O)N(C)CC1CCN(CCc2cccc(C(F)(F)F)c2)CC1	Pf growth 96h 4.1µM
CC1CCCN(CCOCCOc2ccc(Br)cc2Cl)C1 (stereo not given)	Pf growth 48h inconclusive, HCMV inh -64
Cc1ccc(C)c(N(CC(=O)NC2CCCCC2)C(=O)c2snc(C(N)=O)c2N)c1	Pf growth 48h inconclusive
Cc1ccc(-c2ccc(C(=O)NCc3ccc(Cl)cc3)o2)c2ccccc12	Pf growth 96h inconclusive, Pf growth 48h inconclusive, Sm TGR block 14µM
CCN(CC)S(=O)(=O)c1ccc(OC)c(NC(=O)COc2ccc3c(C)cc(=O)oc3c2)c1	Pf growth 96h 2.6µM, Pf growth 48h inconclusive
CCN(CC)c1ccc(Nc2nc(N3CCOCC3)c3ccccc3n2)cc1	HCMV inh -96 (no result: Pf growth 96h)
CSc1ccccc1NC(=O)c1noc2c1CCC2	Giardia FBPA inh inconclusive, Pf growth 48h 13µM (no result: Pf growth 96h)
O=S(=O)(c1ccc(NC(=S)N/N=C/c2ccc(O)c(O)c2)cc1)N1CCOCC1	Pf growth 96h 13µM, Pf growth 48h 15µM
COCCOC(=O)C1=C(C)NC(C)=C(C(=O)OC(C)C)C1c1cccc([N+](=O)[O-])c1 (stereo not given)	Pf growth 96h 6.6µM!, Pf growth 48h 9.3µM, HCMV inh inconclusive
CCNc1ncnc2[nH]ncc12	none (no result: Pf growth 96h, Giardia FBPA inh, Pf growth 48h, Sm TGR block)
Cn1cc(CN2CCCC(CO)(Cc3ccccc3)C2)c2ccccc21 (stereo not given)	Pf growth 48h 12µM, HCMV inh inconclusive
COc1ccc(C2CC(=O)c3c([nH]c(C(=O)OCc4ccccc4)c3C)C2)cc1OC (stereo not given)	none (no result: Pf growth 96h, Giardia FBPA inh, Pf growth 48h)
O=C(N[C@@H](Cc1ccccc1)c1nc2ccccc2[nH]1)c1cc([N+](=O)[O-])ccc1Cl	Pf growth 96h inconclusive, Pf growth 48h 15µM
CCCCC(c1nnnn1CC1CCCO1)N1CCN(Cc2ccccc2)CC1 (stereo not given)	Pf growth 96h inconclusive, Pf growth 48h inconclusive
O=C(NCCCN1CCOCC1)C(Sc1ccccc1)c1ccccc1 (stereo not given)	Pf growth 96h 7.4µM
O=Cc1cn(CCOc2ccccc2)c2ccccc12	none
CCOC(=O)C1=C(C)NC(C)=C(C(=O)OC)[C@H]1c1cccc([N+](=O)[O-])c1	none (no result: Pf growth 96h, Pf growth 48h, Sm TGR block, HCMV inh)
O=C(CC(=O)c1ccccc1)Nc1cc(C(F)(F)F)ccc1Cl	HCMV inh inconclusive
CC(C)(C)C(=O)OCOP(=O)(COCCn1cnc2c(N)ncnc21)OCOC(=O)C(C)(C)C	Pf growth 96h 6.7µM, Pf growth 48h 15µM (no result: Giardia FBPA inh, Sm TGR block, HCMV inh)
COc1ccc(NC(=O)CSc2nc3ccccc3nc2N2CCC(C)CC2)cc1	HCMV inh inconclusive (no result: Pf growth 96h, Giardia FBPA inh, Pf growth 48h)
CCc1nnc(NC(=O)CCC(=O)N2CCCC2)s1	none

Compound activity deposited in PubChem BioAssay by National Center for Advancing Translational Sciences (NCATS).
